Data on 14 compounds can be found in PubChem BioAssay.

Assay [1] in a line: inhibitors of TNFa-induced NFkB p65 translocation, primary screen, imaging, HUVEC, MLSMR starter and 10KST1 sets (AID 438;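 active = inhibition above 20% together with a positive visual image hit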;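 also: compound added about 3h40 before a 20 min TNFalpha stimulation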;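 as to inhibition: signal is the nuclear over cytoplasmic p65 intensity ratio per well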). As to conditions: HUVEC TNFa-induced p65 nuclear translocation; cell count: measured here: nuclei count (cytotoxicity indicator), at 2.08 µM; inhibition: at 2 µM, stronger effect = higher value, 0% TNFa-plus-vehicle, 100% no-TNFa wells.
Assay [2] in a line: inhibitors of mutant huntingtin aggregation, primary screen, imaging, exon1htt(103Q)mCFP cells, high-content imaging (AID 483;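 active = visual image review flags a hit and inhibition of aggregation exceeds 20%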;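 also: compound exposure lasted 3 days before fixation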;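 as to nuclei count: percent of the per-plate median nuclei count of sample wells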). As to conditions: exon1htt(103Q)mCFP cell line, aggregate imaging, at 2 µM; inhibition of aggregation: stronger effect = higher value; nuclei count: measured here: cell count, toxicity.
The nature of assay [3]: inhibitors of E-selectin induction by TNFa, primary screen, imaging, HUVEC, immunofluorescence, MLSMR starter and 10KST1 sets (AID 487;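 active = visually confirmed hit in the image check and inhibition above 20%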;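 as to inhibition: signal is fraction of cell area covered by stained E-selectin grains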;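 as to nuclei count: 100% = median nuclei count of all wells on the same plate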). To be noted: HUVEC TNFalpha-induced E-selectin immunofluorescence imaging, at 2 µM; inhibition: stronger effect = higher value; nuclei count: measured here: cell number, toxicity.
In assay [4] the target is Voltage-gated potassium channel subunit beta-2 (Rattus norvegicus) (UniProt P62483). In words: KvBeta enzyme negative modulators, primary screen, biochemical, NADPH fluorescence (AID 622;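 active = fluorescence slope higher than the sample average by over 3 SD, cut at about -0.22 in these data, passing the limit was not always enough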;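 also: slope of raw intensity against log time taken from 70 to 1610 s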). To be noted: recombinant KvBeta, 4-cyanobenzaldehyde reduction, at 10 µM, stronger effect = higher value.
Sequence of Voltage-gated potassium channel subunit beta-2 (Rattus norvegicus) (P62483 whole entry, looked up): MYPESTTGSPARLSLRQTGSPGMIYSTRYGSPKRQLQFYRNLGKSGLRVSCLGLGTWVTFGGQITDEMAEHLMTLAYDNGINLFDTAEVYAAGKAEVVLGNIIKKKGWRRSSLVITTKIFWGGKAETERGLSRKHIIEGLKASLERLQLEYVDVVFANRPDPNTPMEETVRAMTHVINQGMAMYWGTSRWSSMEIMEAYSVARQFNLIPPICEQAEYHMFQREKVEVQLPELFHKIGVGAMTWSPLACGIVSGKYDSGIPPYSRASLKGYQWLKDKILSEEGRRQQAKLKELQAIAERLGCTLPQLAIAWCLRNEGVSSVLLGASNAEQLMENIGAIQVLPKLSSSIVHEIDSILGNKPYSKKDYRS
For assay [5] the target is unchanged. In words: KvBeta positive modulators, primary screen, biochemical, NADPH fluorescence (AID 623;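 active = NADPH fluorescence slope more negative than the mean of all samples by about 3 SD, 99.7% confidence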;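 also: fluorescence intensity change per second fitted from 20 to 320 s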). As to conditions: Recombinant KvBeta, NADPH fluorescence decrease slope, 10 min; at 10 µM; stronger effect = lower value.
For assay [6], the target named is Alpha-2C adrenergic receptor (Homo sapiens) (UniProt P18825). In words: modulators of alpha2C/GIRK thallium flux, primary screen, cell-based, HEK293 alpha2C/GIRK1/2 (AID 624).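 Also: slope of fluorescence ratio to pre-addition baseline per second over 15 to 24 s.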 To be noted: thallium flux BTC fluorescence, at 10 µM, actives lie on both sides.
Sequence of Alpha-2C adrenergic receptor (Homo sapiens) (P18825 whole entry, looked up): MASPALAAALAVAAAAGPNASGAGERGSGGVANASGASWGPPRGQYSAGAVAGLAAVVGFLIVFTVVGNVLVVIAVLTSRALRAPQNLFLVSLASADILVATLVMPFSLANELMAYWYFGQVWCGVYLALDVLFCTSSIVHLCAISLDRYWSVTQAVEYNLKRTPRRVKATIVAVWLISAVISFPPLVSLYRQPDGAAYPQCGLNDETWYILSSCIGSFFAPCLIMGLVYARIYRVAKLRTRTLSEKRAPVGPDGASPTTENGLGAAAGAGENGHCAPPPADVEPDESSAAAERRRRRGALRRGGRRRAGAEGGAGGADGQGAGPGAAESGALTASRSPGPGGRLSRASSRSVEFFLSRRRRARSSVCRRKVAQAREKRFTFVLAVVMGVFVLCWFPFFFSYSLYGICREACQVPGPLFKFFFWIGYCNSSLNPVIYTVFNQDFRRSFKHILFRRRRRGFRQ
The nature of assay [7]: inhibitors of Sendai virus-induced IRF3 signaling, primary screen, TLR/RLR signaling modifier project, cell-based, Sendai virus stimulus, luciferase, 10K MLSCN set (AID 602276;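 active = inhibition at or above 50% at 10 µM; inactive = inhibition below 50%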;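 also: firefly luciferase from ISG56 promoter only with Renilla not read in this screen; 0% = Sendai virus plus DMSO and 100% = medium plus DMSO without virus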). To be noted: HEK293 RL24 IRF3 luciferase reporter, at 10 µM, stronger effect = higher value. (In a reporter assay the amount or activity of a reporter protein is the signal.)
Assay [8] can be described thus: inhibitors of poly I:C-induced TLR3 signaling, primary screen, cell-based, poly I:C stimulus, luciferase, 10K MLSCN set (AID 602277;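 active = inhibition of the reporter signal at or above 50%; inactive = inhibition below 50%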). As to conditions: HEK293-TLR3 RL24 IRF3 luciferase reporter, at 10 µM, stronger effect = higher value.

Active and inactive are the calls of the source.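 The calls were made as follows, unless noted: active = fluorescence slope after compound addition differing from the mean of all screened samples at 99.7% confidence, in either direction; inactive = the rest.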

Broadly, the inhibition is the drop in the measured response relative to a control, in per cent. Turning to `O=C1c2ccccc2C(=O)N1CCCCN1CCN(CCCCN2C(=O)c3ccccc3C2=O)CC1`, in assay [1], the cell count turned out to be 401. The inhibition is -3.5% (inactive) in assay [1], -22.5% (inactive) in assay [3], 14.1% (inactive) in assay [7] and 10.6% (inactive) in assay [8]. Besides, the inhibition of aggregation in assay [2] is 17.2% (inactive). In addition, the nuclei count in assay [2] was determined as 2.4%; in assay [3], 86.8%. The fluorescence slope in assay [4] is -0.408 (inactive). Also, the NADPH fluorescence slope in assay [5] was -3.8e-05 (inactive). In addition, the slope in assay [6] was 0.00409 (inactive).
As to `CCOCCCn1c(=NC(C)=O)c(C(=O)OCC)cc2c(=O)n3ccccc3nc21`, the cell count in assay [1] worked out at 473. The inhibition was -3.3% (inactive) in assay [1], -119% (inactive) in assay [3], -7.28% (inactive) in assay [7] and -15% (inactive) in assay [8]. Also, the inhibition of aggregation in assay [2] is 2.4% (inactive). In addition, the figures for the nuclei count in assay [2] and in assay [3] were 108% and 129%, respectively. In assay [4], the fluorescence slope is -0.114 (inactive). For the same compound, the NADPH fluorescence slope in assay [5] was -3.8e-05 (inactive). Besides, the slope in assay [6] was 0.00394 (inactive).
As for `COc1ccc(C)cc1-n1c(N)c(C#N)c(C#N)c1-c1ccc(OC)c(OC)c1OC`, in assay [1], the cell count is 676. In addition, the inhibition in assay [1] is -3.9% (inactive); in assay [3], -9.7% (inactive); in assay [7], 12% (inactive); in assay [8], 32.6% (inactive). In assay [2], the inhibition of aggregation was 16.9% (inactive). In addition, the nuclei count in assay [2] turned out to be 86%; in assay [3], 105%. Also, the fluorescence slope in assay [4] was -0.537 (inactive). In assay [5], the NADPH fluorescence slope was 2.9e-05 (inactive). For the same compound, the slope in assay [6] was 0.00611 (inactive).
Take `CCOC(=O)c1ccc(N=c2sc(C(=O)OC)cc(=O)n2Cc2ccco2)cc1`: the cell count in assay [1] turned out to be 514. The inhibition in assay [1] was -8% (inactive); in assay [3], 0.2% (inactive); in assay [7], -17.5% (inactive); in assay [8] it was 77.4% (active). Moreover, in assay [2], the inhibition of aggregation was -5.9% (inactive). Moreover, the values for the nuclei count in assay [2] and in assay [3] were 107% and 112%, respectively. In addition, the fluorescence slope in assay [4] is -0.608 (inactive). For the same compound, in assay [5], the NADPH fluorescence slope is -4.8e-05 (inactive). In addition, the slope in assay [6] was 0.00678 (inactive).
`N#CCCn1ccc(NC(=O)c2ccc(Cl)cc2)n1`: the cell count in assay [1] came out at 444. The inhibition in assay [1] was -6.3% (inactive); in assay [3] it was -23% (inactive); in assay [7], -18.1% (inactive); in assay [8], -11.6% (inactive). Moreover, the inhibition of aggregation in assay [2] was 13.4% (inactive). Moreover, the figures for the nuclei count in assay [2] and in assay [3] were 100% and 131%, respectively. Also, in assay [4], the fluorescence slope was -0.477 (inactive). Moreover, the NADPH fluorescence slope in assay [5] was -6.3e-05 (inactive). Moreover, the slope in assay [6] is 0.00607 (inactive).
As for `Cc1nnc(SCc2cc(=O)[nH]c(N3CCCCC3)n2)s1`, the cell count in assay [1] came out at 639. Also, the inhibition in assay [1] was 5% (inactive); in assay [3] it was 14.7% (inactive); in assay [7], 13.1% (inactive); in assay [8] it was 19.7% (inactive). Also, the inhibition of aggregation in assay [2] is 0.6% (inactive). The nuclei count in assay [2] was found to be 96.3%; in assay [3] it was 107%. In addition, the fluorescence slope in assay [4] is -0.592 (inactive). The NADPH fluorescence slope in assay [5] was -3.2e-05 (inactive). The slope in assay [6] was 0.00759 (inactive).
Take `COc1c(S(=O)(=O)n2nc(C)cc2C)ccc(Cl)c1Cl`: the cell count in assay [1] was found to be 536. Moreover, the inhibition is 11.4% (inactive) in assay [1], -25.3% (inactive) in assay [3], -8.21% (inactive) in assay [7] and 15.5% (inactive) in assay [8]. Also, the inhibition of aggregation in assay [2] was -8.9% (inactive). Besides, the results for the nuclei count in assay [2] and in assay [3] were 120% and 68.4%, respectively. Also, in assay [4], the fluorescence slope was -0.434 (inactive). The NADPH fluorescence slope in assay [5] is -7.2e-05 (inactive). For the same compound, the slope in assay [6] was 0.0052 (inactive).
Regarding `COc1cccc(-n2c(SCC(=O)N3CCCC3)nc3c([nH]c4ccccc43)c2=O)c1`, the cell count in assay [1] came to 493. Moreover, the inhibition in assay [1] was -5.9% (inactive); in assay [3] it was 5.4% (inactive); in assay [7], -9.13% (inactive); in assay [8], 55.5% (active). Besides, the inhibition of aggregation in assay [2] was 0.6% (inactive). In addition, the nuclei count was determined as 75.6% in assay [2] and 91.8% in assay [3]. Also, the fluorescence slope in assay [4] is -0.544 (inactive). For the same compound, the NADPH fluorescence slope in assay [5] is -1.5e-05 (inactive). Further, in assay [6], the slope was 0.00652 (inactive).
As for `CC1CC(=O)c2cnc(NCC3CCCO3)nc2C1` (centres undefined), the cell count in assay [1] was found to be 613. In addition, the inhibition in assay [1] was 13.9% (inactive); in assay [3] it was 12.9% (inactive); in assay [7], 6.29% (inactive); in assay [8] it was -1.06% (inactive). The inhibition of aggregation in assay [2] is -14% (inactive). Besides, the nuclei count in assay [2] amounted to 106%; in assay [3], 107%. Further, in assay [4], the fluorescence slope was -0.404 (inactive). In addition, the NADPH fluorescence slope in assay [5] is -2.9e-05 (inactive). The slope in assay [6] was 0.00446 (inactive).
As for `O=C(Cc1cccs1)Nc1nnc(CCc2ccccc2)s1`, the cell count in assay [1] was 382. The inhibition in assay [1] is 1.5% (inactive); in assay [3] it was -152% (inactive); in assay [7], 9.85% (inactive); in assay [8], 31.2% (inactive). Moreover, the inhibition of aggregation in assay [2] is 15.6% (inactive). For the same compound, the nuclei count worked out at 110% in assay [2] and 117% in assay [3]. Moreover, in assay [4], the fluorescence slope is -0.437 (inactive). Further, in assay [5], the NADPH fluorescence slope was -5.5e-05 (inactive). The slope in assay [6] is 0.00318 (inactive).
As for `COC(=O)C(C)Sc1nnc2n(-c3cccc(C)c3)c(=O)c3c4c(sc3n12)CCCC4` (centres undefined), in assay [1], the cell count amounted to 660. Also, the inhibition was 9.4% (inactive) in assay [1], -1.2% (inactive) in assay [3], -16% (inactive) in assay [7] and -7.85% (inactive) in assay [8]. Further, the inhibition of aggregation in assay [2] was 7.6% (inactive). Besides, the values for the nuclei count in assay [2] and in assay [3] were 101% and 120%, respectively. For the same compound, the fluorescence slope in assay [4] was -0.58 (inactive). The NADPH fluorescence slope in assay [5] is -3.5e-06 (inactive). Moreover, in assay [6], the slope was 0.00585 (inactive).
Turning to `Cc1ccc(N2CCN(CCc3nc4cc(NS(C)(=O)=O)ccc4n3C)CC2)cc1`, the cell count in assay [1] was 322. In addition, the inhibition in assay [1] is 7% (inactive); in assay [3], 21.6% (inactive); in assay [7], -11.6% (inactive); in assay [8] it was -19.7% (inactive). Also, the inhibition of aggregation in assay [2] is 2% (inactive). The nuclei count in assay [2] stood at 90.6%; in assay [3], 122%. Moreover, in assay [4], the fluorescence slope was -0.531 (inactive). Moreover, in assay [5], the NADPH fluorescence slope is -3.7e-05 (inactive). Besides, the slope in assay [6] is 0.00789 (inactive).
In the case of `CCOC(=O)CSc1nnc(-c2ccc(Cl)cc2Cl)o1`, the cell count in assay [1] was 376. Besides, the inhibition is 1.9% (inactive) in assay [1], -57.5% (inactive) in assay [3], 4.99% (inactive) in assay [7] and 2.18% (inactive) in assay [8]. Moreover, the inhibition of aggregation in assay [2] was -9.2% (inactive). Further, the nuclei count in assay [2] was 93.8%; in assay [3], 116%. The fluorescence slope in assay [4] was -0.405 (inactive). In addition, the NADPH fluorescence slope in assay [5] was -2.6e-05 (inactive). In addition, in assay [6], the slope is 0.00557 (inactive).
Turning to `COc1cc2c(=O)n(Cc3ccccc3)c(=O)n(CC(=O)NCc3ccco3)c2cc1OC`, the cell count in assay [1] came out at 358. Further, the inhibition in assay [1] was 3.5% (inactive); in assay [3] it was -319% (inactive); in assay [7] it was 23.8% (inactive); in assay [8], 21.5% (inactive). In addition, in assay [2], the inhibition of aggregation is -3.1% (inactive). Moreover, the nuclei count in assay [2] came out at 107%; in assay [3], 109%. Further, in assay [4], the fluorescence slope was -0.37 (inactive). In assay [5], the NADPH fluorescence slope was 9e-06 (inactive). Moreover, the slope in assay [6] was 0.0075 (inactive).
